Data on 20 compounds can be found in PubChem BioAssay (NCI).

Where “and” joins values, the source holds several entries; their conditions need not be identical. Equal values may be shown once. Compounds without any hit were thinned out: in the full panel of roughly 79,000, 15% have a hit. A number with no mark means an inactive call. Calls of active or inactive are those of the source. Cut-off read from the data, not from the text of the source: active = growth inhibition above about 70%; inactive = the rest.

A short description of experiment [1]: NCI Yeast Anticancer Drug Screen. Data for the rad50 strain (AID 155).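 Note: 0% = growth of vehicle-only cultures of the same strain.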 The conditions noted are these: S. cerevisiae rad50 strain growth inhibition, active compounds read high; at 50.0 µM unless noted. The method in brief: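 Vehicle-treated cultures provide the reference for the growth inhibition reported for compound-exposed, repair-deficient yeast.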
Experiment [2] is described as follows: NCI Yeast Anticancer Drug Screen. Data for the mec2-1 strain (AID 157). Conditions: S. cerevisiae mec2-1 strain, active compounds read high; at 50.0 µM unless noted. A digest of the protocol:
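Test agents were screened against the mec2-1 yeast strain, with defined DNA repair or cell cycle alteration. Growth was scored as inhibition against vehicle-only controls.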

Experiment [3] in a line: NCI Yeast Anticancer Drug Screen. Data for the sgs1 mgt1 strain (AID 161).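 Note: 0% = growth of cultures given vehicle only.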 The conditions noted are these: S. cerevisiae sgs1 mgt1 strain, active compounds read high; at 50.0 µM unless noted. A digest of the protocol: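 Mutant yeast exposed to compound; growth scored against vehicle-only wells.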
Experiment [4] can be described thus: NCI Yeast Anticancer Drug Screen. Data for the cln2 rad14 strain (AID 165).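 Note: 0% = growth equal to vehicle treated cultures.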 The conditions noted are these: S. cerevisiae cln2 rad14 strain, active compounds read high; at 50.0 µM unless noted. A digest of the protocol:
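Growth of compound-exposed yeast (cln2 rad14 genotype) measured and expressed as inhibition relative to vehicle.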

The nature of experiment [5]: NCI Yeast Anticancer Drug Screen. Data for the bub3 strain (AID 167). Conditions: S. cerevisiae bub3 mutant strain, active compounds read high; at 50.0 µM unless noted. The method in brief: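 Mutant yeast screening strain plus compound; vehicle-treated cultures serve as the 0% inhibition reference.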
The nature of experiment [6]: NCI Yeast Anticancer Drug Screen. Data for the mlh1 rad18 strain (AID 175). Conditions: S. cerevisiae mlh1 rad18 strain growth inhibition, active compounds read high; at 50.0 µM unless noted. The method in brief: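 In this whole-cell yeast screen, a strain with altered DNA damage repair is challenged with compound, and its growth is measured against matched vehicle-treated controls.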

Regarding `C(=N\N1CN(/N=C/c2ccccc2)C(c2ccccc2)C1c1ccccc1)/c1ccccc1` (stereo not given), the growth inhibition in experiment [1] was -6.2%; in experiment [2], -3.15%; in experiment [3], 4.5%; in experiment [4], 7.35%; in experiment [5], -1.65%; in experiment [6] it was 7.05%.

On to `CCC[CH2][Sn]1([CH2]CCC)[O]C2C(CO)OC(n3c(Br)c(C#N)c4c(N)ncnc43)C2[O]1` (stereo not given), for which the growth inhibition is 98.4% (active) in experiment [1]; 98.5% (active) in experiment [2]; 98.7% (active) in experiment [3]; 98.7% (active) in experiment [4]; 97.7% (active) in experiment [5]; 98% (active) in experiment [6].

As to `COc1ccc(C2OC3=C(Nc4cc(C)c(C)cc4N3)C2=O)cc1` (stereo not given), the growth inhibition in experiment [1] was 11.2%; in experiment [2], -8.05%; in experiment [3] it was 2.05%; in experiment [4], -1.35%; in experiment [5], -22.3%; in experiment [6], 13.8%.

In the case of `O=C(O)c1ccc(/C=N/N=C2c3ccccc3-c3ccccc32)cc1`, the growth inhibition is 66.6% in experiment [1]; 35.5% in experiment [2]; 41% in experiment [3]; 72.1% (active) in experiment [4]; -4.5% in experiment [5]; 64.2% in experiment [6].

Take `Cc1ccc(S(=O)(=O)Nc2ccc([N+](=O)[O-])cc2-c2ccccc2)cc1`: the growth inhibition in experiment [1] was -0.25%; in experiment [2] it was -9.2%; in experiment [3] it was 0.2%; in experiment [4], -1.15%; in experiment [5] it was 5.15%; in experiment [6] it was 4.2%.

Consider `O=C(O)CNOCN1C(=O)c2ccccc2C1=O`, for which the growth inhibition is 11.6% in experiment [1]; -1.25% in experiment [2]; 13.3% in experiment [3]; -21.6% in experiment [4]; -16% in experiment [5]; 14.4% in experiment [6].

In the case of `O=C(Cc1nc2ccccc2o1)C(=O)Nc1cccc(Cl)c1`, the growth inhibition was -4.25% in experiment [1]; 0.9% in experiment [2]; -1.95% in experiment [3]; -42.2% in experiment [4]; 3.65% in experiment [5]; 19.1% in experiment [6].

Take `Cc1ccc([N+](=O)[O-])cc1NS(=O)(=O)c1cc(Cl)c(Cl)cc1Cl`: the growth inhibition is 19.8% in experiment [1]; 36.6% in experiment [2]; 49.2% in experiment [3]; -8.5% in experiment [4]; 1.2% in experiment [5]; 61.2% in experiment [6].

In the case of `CC1C(C)(C)C23CC12C1(OCCO1)C3Br` (stereo not given), the growth inhibition in experiment [1] is -11.4%; in experiment [2], -4.4%; in experiment [3] it was -6.6%; in experiment [4], 14.6%; in experiment [5], 10.8%; in experiment [6] it was 25.4%.

`Cc1ccc(C2SC(N)=Nc3c2c(C)nn3C(=O)c2ccc(Cl)cc2)cc1` (stereo not given): the growth inhibition is -36.1% in experiment [1]; -42% in experiment [2]; -16.4% in experiment [3]; -33.5% in experiment [4]; -27.6% in experiment [5]; -24.9% in experiment [6].

In the case of `COc1ccc(O)c2c1C(=O)CCCC2=O`, the growth inhibition in experiment [1] was 3.65%; in experiment [2] it was -0.75%; in experiment [3] it was 6.35%; in experiment [4], -4.6%; in experiment [5], 4.05%; in experiment [6], 0.7%.

Regarding `CCCCCCC(CCN(C)C)(C(C)=O)c1ccccc1` (stereo not given), the growth inhibition in experiment [1] is -3.3%; in experiment [2], 3.7%; in experiment [3], 1.05%; in experiment [4], -3.5%; in experiment [5] it was 6.85%; in experiment [6] it was 11.1%.

With `O=C(c1ccccc1)c1ccc(NC(=O)C(F)(F)F)cc1`, the growth inhibition in experiment [1] is 15.7%; in experiment [2], 5.9%; in experiment [3], 3.85%; in experiment [4], 4.75%; in experiment [5], -0.15%; in experiment [6], 18.9%.

For `CC(=O)CCCCC(=O)Nc1ccc(CC(NC(=O)OC(C)(C)C)C(=O)NCC(=O)OCc2ccccc2)cc1` (stereo not given), the growth inhibition in experiment [1] is -38.5%; in experiment [2], -4.5%; in experiment [3], -1.6%; in experiment [4], 8.85%; in experiment [5], 10%; in experiment [6], -12.1%.

With `O=c1[nH]cnc2c1ncn2C1CCCO1` (stereo not given), the growth inhibition in experiment [1] is -14.2%; in experiment [2], -3.3%; in experiment [3], -2.9%; in experiment [4] it was -24.1%; in experiment [5], 17.4%; in experiment [6], 0.9%.

For the compound `O=C1OC(C(O)C(O)CO)C(O)C1O` (stereo not given), the growth inhibition in experiment [1] is 8.2% and -17.4%; in experiment [2], 7.7% and -27.4%; in experiment [3], 1.35% and -34.2%; in experiment [4], -16.9% and -32.7%; in experiment [5], 14.4% and -0.9%; in experiment [6] it was -23.7% and -1.8%.

On to `Cc1ncc(CN=Cc2ccc(Cl)cc2)c(N)n1`, for which the growth inhibition in experiment [1] is 9.8%; in experiment [2] it was 17%; in experiment [3], -9.45%; in experiment [4], -12%; in experiment [5], 8.9%; in experiment [6] it was 13.2%.

As to `Cc1ncc([N+](=O)[O-])n1CC(O)Cn1cnc([N+](=O)[O-])n1` (stereo not given), the growth inhibition in experiment [1] is -19%; in experiment [2] it was -6.5%; in experiment [3], -1.75%; in experiment [4], -4.2%; in experiment [5], -4.35%; in experiment [6], -31.4%.

Turning to `CCCCCCCCCCCCCCCCCCCCCCCCC(=O)O`, the growth inhibition was -18.6% in experiment [1]; -22.6% in experiment [2]; -11.4% in experiment [3]; 4.15% in experiment [4]; -33.5% in experiment [5]; -25.5% in experiment [6].

As for `CCN(CC)CCn1c2cc3c(cc2c(=O)c2cccnc21)OCO3`, the growth inhibition in experiment [1] is -18.1%; in experiment [2], -17.6%; in experiment [3], -29.4%; in experiment [4], 13.8%; in experiment [5] it was -34%; in experiment [6] it was 24.1%.
